SMN2 splice up: qHTS Assay for Enhancers of SMN2 Splice Variant Expression. Potency, µM (highest dose often 46.1 µM), for inactives: at the highest dose activity change, positive = activation, hits mostly activators. actives 2.8% (n = 210,000). HEK293 SMN2-luciferase splicing reporter, luminescence, 30-36 h; note: % of control where 0% means no effect; nearly all actives have a fitted effect of over 55% in size
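qHTS luciferase splicing reporter: luminescence rises when SMN2 exon 7 is included in transfected HEK293 cells. Compound exposure lasted 30-36 h at 37C, with 4.5 mM final sodium butyrate as control, followed by a ONE-Glo read.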
FLuc counter: qHTS profiling assay for firefly luciferase inhibitor/activator using purifed enzyme and Km concentrations of substrates (counterscreen for miR-21 project) | Luciferin 4-monooxygenase (Photinus pyralis), P08659 | purified FLuc, Km substrates, luminescence inhibition | Potency, µM (series often up to 57.5 µM), inactives show at the highest dose activity change, negative = inhibition, most hits filed as inhibitors | actives 6.9% (n = 360,000);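 note: plate controls were vehicle for no effect and reference inhibitor for full effect; nearly all actives have a fitted effect of over 55% in size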
Target sequence (P08659 whole entry, looked up): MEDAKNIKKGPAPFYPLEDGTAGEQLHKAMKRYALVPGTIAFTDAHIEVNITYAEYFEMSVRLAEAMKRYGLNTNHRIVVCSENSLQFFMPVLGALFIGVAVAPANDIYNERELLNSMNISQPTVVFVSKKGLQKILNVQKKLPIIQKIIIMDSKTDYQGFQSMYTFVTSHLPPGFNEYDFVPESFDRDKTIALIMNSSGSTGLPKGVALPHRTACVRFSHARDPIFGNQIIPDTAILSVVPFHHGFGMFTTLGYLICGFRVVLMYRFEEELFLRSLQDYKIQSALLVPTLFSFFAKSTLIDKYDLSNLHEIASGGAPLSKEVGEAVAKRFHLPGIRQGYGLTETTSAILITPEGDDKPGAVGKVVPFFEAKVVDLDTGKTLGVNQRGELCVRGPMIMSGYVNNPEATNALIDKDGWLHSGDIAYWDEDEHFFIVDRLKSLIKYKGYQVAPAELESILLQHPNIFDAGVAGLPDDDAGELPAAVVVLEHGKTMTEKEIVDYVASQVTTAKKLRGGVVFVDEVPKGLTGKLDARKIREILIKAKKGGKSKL
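Biochemical qHTS of compounds, final roughly 60 µM downward over six points, against 10 nM purified firefly luciferase using Km concentrations of substrates (10 uM D-luciferin, 10 uM ATP) in Tris acetate pH 7.5 buffer; luminescence output.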
NPC1 promoter act: qHTS Assay for NPC1 Promoter Activators. Potency, µM (highest dose often 9.22 µM), for inactives: at the highest dose activation, hits mostly activators. Huh7 NPC1 promoter luciferase reporter, 24 h. AID 485313, 2010. actives 2.4% (n = 320,000); note: % of control where 0% means no effect; nearly all actives have a fitted effect of over 60% in size
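Stable NPC1-promoter luciferase Huh7 line; cpd (DMSO) 24 h, 37 °C, 5% CO2; Amplite luciferase reagent 10 min RT; luminescence readout. qHTS format.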
Rab9 promoter act: qHTS Assay for Rab9 Promoter Activators; Huh7 Rab9 promoter-luciferase reporter, luminescence, 24 h; actives 2.8% (n = 320,000); Potency, µM (top dose mostly 9.22 µM), inactives show at the highest dose activation, negative = inhibition, actives largely listed as activators; note: % of control where 0% means no effect; nearly all actives have a fitted effect of over 60% in size
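Stable Rab9-luc Huh7, 1500 cells/well, 2 h settle; cmpd in DMSO, 24 h, 37 °C/5% CO2; luciferase reagent 10 min RT; luminescence.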
ELG1 genotox: qHTS screen for small molecules that induce genotoxicity in human embryonic kidney (HEK293T) cells expressing luciferase-tagged ELG1; AID 504466, 2011; actives 1.3% (n = 330,000); Potency, µM (top dose mostly 46 µM), without a hit: top-dose activity change, positive = activation, most hits filed as activators; HEK293T ELG1-luciferase reporter, luminescence, 16 h; note: % of control where 0% means no effect; nearly all actives have a fitted effect of over 60% in size
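Step 1: seed 2,000 HEK293T ELG1-luciferase cells per well. Step 2: add compound or DMSO, incubate 16 hr at 37 °C. Step 3: ONE-Glo, 30 min at room temperature, read luminescence.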
Luc counter: Counterscreen for Luciferase (Kinase-Glo TM) Inhibition. actives 0.28% (n = 200,000). Potency, µM (highest dose often 38.3 µM), without a hit: at the highest dose activity change, negative = inhibition, usual class: inhibitors. Kinase-Glo luciferase, ATP luminescence, 8 min. Luciferin 4-monooxygenase (Photuris pensylvanica), Q27757; note: % is set by controls: 0 for no effect and ±100 for the full control effect; nearly all actives have a fitted effect of over 60% in size
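Compound is pinned into ATP-containing buffer (10 uM ATP, imidazole pH 7.2, 7 mM MgCl2). Kinase-Glo luciferase reagent is then added. Light output is recorded following an 8-min room-temperature incubation.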
* marks the source's active call; other numbers are inactive results; [ ] = another dose, or the depositor's remark. Rows were chosen to be rich in hits. Some 7.5% of all compounds tested hit in one or more screens of this group. Calls come from the whole dose curve; as a rule, active = well fitted curve in the direction sought with a large enough effect; inconclusive = small, poorly fitted or top-dose-only effect, or another doubt; inactive = no such curve, though single readings can be large; an effect the other way counts as inactive or inconclusive. Potency is the fitted concentration of half-maximal effect.

What do the screens show for `CC(C)(C)C(=O)NNC(=O)c1cnccn1`?
FLuc counter: -1%; NPC1 promoter act: 3%; Rab9 promoter act: -3%; ELG1 genotox: -4%

How did CCCCNc1c(-c2cccc(SC(C)CC)c2)nc2ccc(Cl)cn12 (stereo unspecified) do in these assays?
ELG1 genotox: -2%

What do the screens show for `COc1ccc(C2CC(c3cccs3)=NN2S(C)(=O)=O)cc1` (stereo unspecified)?
FLuc counter: inconclusive; NPC1 promoter act: inconclusive; Rab9 promoter act: inconclusive; ELG1 genotox: 14%

Results for COc1ccc(N2CC(C(=O)Nc3cccnc3)CC2=O)cc1 (stereo unspecified) ?
FLuc counter: -1%; NPC1 promoter act: -2%; Rab9 promoter act: -6%; ELG1 genotox: 0%

Results for O=[N+]([O-])c1nn(-c2ccc3c(c2)OCCO3)n(O)c1=Nc1ccc(Cl)cc1 ?
SMN2 splice up: -60%; FLuc counter: inconclusive; NPC1 promoter act: -5%; Rab9 promoter act: -8%; ELG1 genotox: 1%; Luc counter: -4%

What do the screens show for `CN1CCN(C(=O)Nc2cccc(-c3ccccc3)c2)CC1`?
FLuc counter: 0%; NPC1 promoter act: -1%; Rab9 promoter act: -6%; ELG1 genotox: -2%

How did Cc1nnc(SCC(=O)Nc2sc3c(c2C#N)CCCCC3)n1N do in these assays?
SMN2 splice up: 17%; FLuc counter: 21µM*; NPC1 promoter act: 26%; Rab9 promoter act: 19%; ELG1 genotox: inconclusive; Luc counter: -5%

Results for Nc1c(C(=O)NC2CCCC2)c2nc3ccccc3nc2n1/N=C/c1ccco1 ?
SMN2 splice up: -18%; FLuc counter: 5%; NPC1 promoter act: -2%; Rab9 promoter act: -5%; ELG1 genotox: 1%; Luc counter: 2%

Results for CCN(Cc1ccccc1)C(=O)c1cc2c(=O)[nH]c3ccc(C)cc3c2s1 ?
SMN2 splice up: 2%; FLuc counter: -9%

Results for Nc1c(C(=O)Nc2ccc3c(c2)OCCO3)nnn1Cc1ccc(F)cc1 ?
FLuc counter: inconclusive; NPC1 promoter act: 2.5µM*; Rab9 promoter act: 2.2µM*; ELG1 genotox: inconclusive

How did CN(C)Cc1ccc(-c2cc3onc(-c4ccccc4)c3c(=O)n2C)cc1 do in these assays?
SMN2 splice up: -16%[9.22 µM]; Luc counter: -1%[7.66 µM]

Results for COc1ccc(-c2c(C#N)c(SCC(=O)Nc3cccc(Cl)c3)nc(C)c2C(=O)Nc2ccccc2)cc1OC ?
SMN2 splice up: 18%; FLuc counter: -1%

What do the screens show for `O=C(NNC(=O)c1ccccc1OCc1ccccc1)c1ccccc1F`?
FLuc counter: 21µM*; NPC1 promoter act: inconclusive; Rab9 promoter act: 29%; ELG1 genotox: 23%

What do the screens show for `CNC(=S)N/N=C/c1c(C)nn(-c2ccc(F)cc2)c1Cl`?
SMN2 splice up: 11%; FLuc counter: -3%; NPC1 promoter act: -3%; Rab9 promoter act: -4%; ELG1 genotox: 15%; Luc counter: -1%

How did O=C(NCCc1ccc(F)cc1)c1ccc2c(=O)n3c(nc2c1)CCC3 do in these assays?
FLuc counter: inconclusive; NPC1 promoter act: 29%; Rab9 promoter act: 3.5µM*; ELG1 genotox: 15%

What do the screens show for `Cc1ccsc1C(=O)NNC(=O)C1C2C=CC(C2)C1C(=O)O` (stereo unspecified)?
SMN2 splice up: 7%; FLuc counter: 24µM*; NPC1 promoter act: 3%; Rab9 promoter act: 8%; ELG1 genotox: inconclusive; Luc counter: -5%

Results for CCNc1c(NC(=O)c2ccccc2OCC)c(=O)oc2ccccc12 ?
SMN2 splice up: -3%; FLuc counter: -7%

Results for CCC1CCc2sc(C(=O)NNC(=O)c3ccncc3)cc2C1 (stereo unspecified) ?
FLuc counter: 17µM*; NPC1 promoter act: 1%; Rab9 promoter act: -4%; ELG1 genotox: -1%

How did O=[N+]([O-])c1ccc(O)c(/C=N/Nc2nc3ccccc3[nH]2)c1 do in these assays?
SMN2 splice up: -100%; FLuc counter: inconclusive; NPC1 promoter act: -35%; Rab9 promoter act: -38%; ELG1 genotox: 18µM*; Luc counter: 5%

Results for O=C(COC(=O)c1ccccc1N1C(=O)C2C3CCC(C3)C2C1=O)c1ccccc1 (stereo unspecified) ?
SMN2 splice up: -5%; FLuc counter: -12%; NPC1 promoter act: -2%; Rab9 promoter act: -9%; ELG1 genotox: 1%; Luc counter: -3%

Results for CCOc1ccc(CN2C(=O)c3ccccc3Sc3ccc(C(=O)NCc4ccc(C)cc4)cc32)cc1 ?
SMN2 splice up: -19%; FLuc counter: 5%

Results for CCOc1cccc(C(=O)NC2=NCCS2)c1 ?
FLuc counter: 12µM*; NPC1 promoter act: 0.63µM*; Rab9 promoter act: 0.5µM*; ELG1 genotox: inconclusive

Results for CC(C)c1ccc(C(=O)NN2C(=O)C3CCCCC3C2=O)cc1 (stereo unspecified) ?
SMN2 splice up: 11µM*; FLuc counter: 2.1µM*; NPC1 promoter act: 3.5µM*; Rab9 promoter act: 3.2µM*; ELG1 genotox: inconclusive; Luc counter: 0%

Results for Cc1cc(=O)oc2cc(OCC(=O)Nc3cccc(S(=O)(=O)N(C)C)c3)ccc12 ?
SMN2 splice up: 5%; FLuc counter: 4%; NPC1 promoter act: -4%; Rab9 promoter act: -8%; ELG1 genotox: 3%; Luc counter: 4%

Results for COc1ccc(-c2nnc(N)s2)cc1 ?
SMN2 splice up: 11%; FLuc counter: 17µM*; NPC1 promoter act: 22%; Rab9 promoter act: 23%; ELG1 genotox: inconclusive; Luc counter: -2%

Results for NS(=O)(=O)c1cc(C(=O)OCC(=O)N2CCc3ccccc3C2)ccc1Cl ?
FLuc counter: inconclusive; NPC1 promoter act: -1%; Rab9 promoter act: 12%; ELG1 genotox: -4%

How did CN(C)C(=O)[C@H]1C[C@@H]1[C@H](NC(=O)OCc1ccccc1)c1ccccc1 do in these assays?
SMN2 splice up: -13%; Luc counter: 1%

How did O=C(NCc1ccccc1)Nc1cccn(Cc2ccccc2F)c1=O do in these assays?
SMN2 splice up: -26%; FLuc counter: 12µM*; NPC1 promoter act: 0%; Rab9 promoter act: 4%; ELG1 genotox: 4%; Luc counter: -4%

Screens from PubChem BioAssay.
